From PubChem BioAssay (NCI) come the findings set out here.

About 79,000 compounds went through this panel and 15% of them were active in at least one assay; those are over-represented in the sample as a whole. Values without a mark were called inactive. Rule as the data show it: active = growth inhibition above about 70%; inactive = the rest. Where a SMILES comes first, the peptide text is derived from it. The star is where a group is joined. Bz = O=C(c1ccccc1)*; Bn = c1ccc(C*)cc1; βAla = NCCC(=O)O; For = O=C*

The test is described as follows: NCI Yeast Anticancer Drug Screen. Data for the rad50 strain (AID 155).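 Also: 0% = growth of vehicle-only cultures of the same strain.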 The note with it: S. cerevisiae rad50 strain growth inhibition; at 50.0 µM; stronger effect = higher value. The protocol:
Growth inhibition of yeast strains with defined genetic alterations is measured as a screen for potential anti-cancer activity. Selected strains with alterations in DNA damage repair or cell cycle control were exposed to compounds and growth inhibition was measured relative to vehicle treated controls. The strain used in this assay is rad50
`O=C1CN(CCN2CCCCC2)CC(=O)N2Cc3ccccc3CN12`: the growth inhibition was -10.1%.
Regarding `CC(C)(Oc1ccc(C(=O)c2ccc(Cl)cc2)cc1Cl)C(=O)N1CCN(CCO)CC1`, the growth inhibition is -18.9%.
On to `N#CC1(C#N)CC1(C#N)C#N`, for which the growth inhibition is 7.9%.
On to `COC(=O)C(CSCc1ccccc1)NC(=O)C(CSCc1ccccc1)NC(=O)CCNC(=O)c1ccccc1` (stereo not given) ({Bz-βAla}-Cys(Bn)-Cys(Bn)-OMe; configuration not given here), for which the growth inhibition is 13.9%.
Consider `CC(C)=CCC\C(C)=C/C=C/C(C)=C\C=C\C(C)=C/C=C/C=C(C)\C=C\C=C(C)/C=C/C=C(/C)CCC=C(C)C`, for which the growth inhibition was 7.15%.
Regarding `CN(C)C=NCc1ccc2c(c1)OCO2`, the growth inhibition is 2.05%.
To `COc1ccc(N=C(C)C2C(=O)c3ccccc3C2=O)cc1` belongs 44%; to `CCOC(=O)c1c(O)nc2sc3ccccc3n2c1=O`, 19%.
To `CCc1nnc2sc(=S)[nH]n12` belongs -7.65%; to `CCCSS[C@H]1NC(=O)[C@H]1NC(=O)COc1ccccc1`, 31.1%; to `CCOC(=O)/C=C\SCCC(=O)O`, 10.1%.
For the compound `COc1ccc(C2=Nc3ccccc3NC(=O)C2)cc1`, the growth inhibition was -10.2%.
In the case of `CCCO[C@@H]1[C@@H](OC(C)=O)[C@@H](OC(C)=O)C(C)(C)/C=C/[C@H](C)C(=O)[C@@]2(OC(C)=O)C[C@@](C)(OC(C)=O)[C@H](OC(C)=O)[C@@H]2[C@H]2OC(=O)CC[C@@]12OC(=O)c1ccccc1`, the growth inhibition is -14.7%.
For the compound `O=C1c2ccccc2-c2ccc3c4ccc5c6c(ccc(c7ccc1c2c73)c64)-c1ccccc1C5=O`, the growth inhibition was 25%.
On to `CCC(=O)Nc1nnc(SCCCCCCCCCCSc2nnc(NC(=O)CC)s2)s1`, for which the growth inhibition was 20.6%.
Consider `COc1ccc2nc(N(C)C)cc(N(C)C)c2c1`, for which the growth inhibition is -10.6%.
As to `CC(=O)Nc1ccc(OC2=CCN(C)CC2)cc1`, the growth inhibition was 0.75%.
For `CCOc1ccc(Nc2nc(C)c(C(=O)CC(=O)C(=O)Nc3ccc(C(C)C)cc3C(C)C)s2)cc1`, the growth inhibition is -31.2%.
Consider `COc1ccc(/C=C2\N=C(c3ccccc3)N(Nc3nnc(NN4C(=O)/C(=C/c5ccc(OC)cc5)N=C4c4ccccc4)c4ccccc34)C2=O)cc1`, for which the growth inhibition was -9.4%.
As to `CC1=CC2=NC(=O)C(c3ccccc3)C(=O)N2C=C1` (stereo not given), the growth inhibition is -1.05%.
Regarding `O=C(Nc1ccc(Br)cc1C(F)(F)F)C(F)(F)F`, the growth inhibition is 6%.
Consider `NC(=O)NC(=O)c1ccco1`, for which the growth inhibition was 52.7%.
To `CC(C)CCOC(=S)S` belongs 35.2%; to `CCOC(=O)C(NC(=O)Cc1ccccc1)C1NC(C(=O)O)CS1` (stereo not given), 19.9%; to `O=c1c2ccccc2n2c(-c3ccccc3O)nnc2n1-c1ccccc1`, 6.5%.
Regarding `COc1cc(CC(NC(=O)c2ccccc2)C(C)=O)cc(OC)c1OC` (stereo not given), the growth inhibition was -9.7%.
As for `Nc1ccc2c(c1)NCC2`, the growth inhibition is -27.6%.
As to `CN(C)c1ccc(Cc2ccc(N(C)C)cc2)cc1`, the growth inhibition is -4.1%.
On to `NCCCN(CCO)CCO`, for which the growth inhibition is -42.5%.
Regarding `CCN(CC)CCCn1cnc2ncccc2c1=O`, the growth inhibition is -12.3%.
Next, `CC(C)CC(F)(C(N)=O)C(N)=O`: -4.6%.
As to `CCOC(=O)C1CNCCC1=O` (stereo not given), the growth inhibition is -5.25%.
As to `N#CCc1c(F)c(F)c(F)c(F)c1F`, the growth inhibition is 6.8%.
`Cc1cc(CC(N)C(=O)O)ccc1O` (stereo not given): the growth inhibition was -0.65%.
`CC1=COC(=O)[C@@H]2[C@@H](C)CC[C@@H]12`: the growth inhibition was 1.1%.
As for `O=C(c1ccc(F)cc1)c1c[nH]c(=O)[nH]c1=O`, the growth inhibition was -0.45%.
For the compound `CCCCOC(=O)NCNC(=O)OCCCC`, the growth inhibition was 23.2%.
Next, `COc1ccc(N=Nc2c(C)c(C#N)c(=S)n(C3OC(CO)C(O)C(O)C3O)c2C)cc1` (stereo not given): 16.1%; `COC(=O)CCCCCN1C(=O)c2cccc([N+](=O)[O-])c2C1=O`: 20.6%; `CSCCC(NC(=O)C(Cc1ccccc1)NC=O)C(=O)O` (stereo not drawn) (For-Phe-Met-OH; configuration not given here): -12.1%.
